Here are results for eleven compounds from ChEMBL document CHEMBL3988442, “University of Dundee, Small-Polar-MMV Screening Library” (2021).

Holding throughout (set-up): scale not given: direction of the effect not stated beside the values
Assay [1] concerns the target Protein translocase subunit SecA (Escherichia coli (strain K12)) (UniProt P10408). As to the kind of experiment: Assay to Identify E. coli SecA ATPase Inhibitors. Type of assay: functional. To be noted: 30 µM.
Assay [2] concerns the target T1, Ubiquitin-activating enzyme e1, putative (Leishmania donovani (strain BPK282A1)) (UniProt E9BSI1).
T1 sequence (whole entry): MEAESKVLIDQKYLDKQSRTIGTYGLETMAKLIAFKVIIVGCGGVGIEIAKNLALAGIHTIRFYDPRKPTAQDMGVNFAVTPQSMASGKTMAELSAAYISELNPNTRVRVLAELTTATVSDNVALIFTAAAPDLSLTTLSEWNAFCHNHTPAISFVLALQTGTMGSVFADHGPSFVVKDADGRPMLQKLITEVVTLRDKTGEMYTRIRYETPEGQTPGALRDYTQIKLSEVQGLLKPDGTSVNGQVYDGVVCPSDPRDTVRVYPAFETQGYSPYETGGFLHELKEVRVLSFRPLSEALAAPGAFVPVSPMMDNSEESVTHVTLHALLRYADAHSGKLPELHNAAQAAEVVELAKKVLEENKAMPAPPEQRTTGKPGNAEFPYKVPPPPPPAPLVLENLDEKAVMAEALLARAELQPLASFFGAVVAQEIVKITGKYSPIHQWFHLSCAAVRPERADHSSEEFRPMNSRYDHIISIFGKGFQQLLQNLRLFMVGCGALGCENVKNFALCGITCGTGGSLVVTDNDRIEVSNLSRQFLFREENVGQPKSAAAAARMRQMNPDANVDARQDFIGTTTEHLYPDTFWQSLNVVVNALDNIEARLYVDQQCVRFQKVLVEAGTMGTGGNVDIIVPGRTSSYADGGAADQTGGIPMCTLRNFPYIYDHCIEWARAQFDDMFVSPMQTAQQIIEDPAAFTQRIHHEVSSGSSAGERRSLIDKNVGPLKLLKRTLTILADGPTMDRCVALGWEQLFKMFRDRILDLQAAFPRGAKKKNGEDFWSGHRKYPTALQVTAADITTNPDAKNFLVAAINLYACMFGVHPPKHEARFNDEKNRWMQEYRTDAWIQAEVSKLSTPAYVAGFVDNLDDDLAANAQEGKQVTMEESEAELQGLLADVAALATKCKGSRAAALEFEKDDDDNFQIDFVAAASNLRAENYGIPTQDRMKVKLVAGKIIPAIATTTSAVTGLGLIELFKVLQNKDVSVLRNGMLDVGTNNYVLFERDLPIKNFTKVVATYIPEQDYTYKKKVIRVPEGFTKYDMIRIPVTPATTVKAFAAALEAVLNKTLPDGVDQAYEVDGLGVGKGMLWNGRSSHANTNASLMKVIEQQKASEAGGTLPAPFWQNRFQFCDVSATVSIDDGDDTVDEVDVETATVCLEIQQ
Nature of the assay: Leishmania donovani Ubiquitin Activating Enzyme (LdE1). Type of assay: functional. To be noted: 30 µM.

The target of assay [3] is AMP-activated protein kinase, AMPK (Homo sapiens) (UniProt P54646+O43741+P54619+Q9UGJ0+Q9Y478+Q13131+Q9UGI9). As to the kind of experiment: AMP-dependent Kinase enzyme assay. An in vitro enzyme assay that detects ADP turnover that is directly proportional to AMPK activity. This uses naive AMPK that is activated during the assay with MK-8722. The settings on record: 30 µM. The assay is classed as functional.

Assay [4] addresses Sialic acid-binding Ig-like lectin 9 (Homo sapiens) (UniProt Q9Y336). As to the kind of experiment: Hs-Siglec9 ALPHAscreen SOP 20170721. The settings on record: 10 µM.
For assay [5], the system named is Trypanosoma cruzi. As to the kind of experiment: Trypanosoma cruzi phosphomannomutase and mannose-1-phosphate guanylyltransferase assay. The assay is classed as functional. To be noted: 10 µM.
Assay [6] addresses T2, Arginase-2, mitochondrial (Homo sapiens) (UniProt P78540).
T2 sequence (whole entry): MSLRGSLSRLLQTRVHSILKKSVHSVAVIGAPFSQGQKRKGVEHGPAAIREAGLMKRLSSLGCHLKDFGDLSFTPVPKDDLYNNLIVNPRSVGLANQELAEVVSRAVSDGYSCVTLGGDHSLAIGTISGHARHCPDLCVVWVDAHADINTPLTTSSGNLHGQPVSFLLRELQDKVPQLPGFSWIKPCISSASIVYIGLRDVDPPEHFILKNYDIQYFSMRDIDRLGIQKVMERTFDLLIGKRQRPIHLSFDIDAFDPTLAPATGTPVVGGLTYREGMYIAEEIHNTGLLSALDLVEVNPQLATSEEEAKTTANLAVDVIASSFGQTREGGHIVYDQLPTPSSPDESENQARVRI
As to the kind of experiment: in vitro enzyme assay to detect the production of urea directly proportional to the activity of Arginase II. Also: in the data most compounds retested in dose-response had high values. The assay is classed as functional. The settings on record: 33.3 µM.

The target in assay [7] is T3, Proteasome subunit beta (Trypanosoma cruzi) (UniProt O96673).
T3 sequence (whole entry): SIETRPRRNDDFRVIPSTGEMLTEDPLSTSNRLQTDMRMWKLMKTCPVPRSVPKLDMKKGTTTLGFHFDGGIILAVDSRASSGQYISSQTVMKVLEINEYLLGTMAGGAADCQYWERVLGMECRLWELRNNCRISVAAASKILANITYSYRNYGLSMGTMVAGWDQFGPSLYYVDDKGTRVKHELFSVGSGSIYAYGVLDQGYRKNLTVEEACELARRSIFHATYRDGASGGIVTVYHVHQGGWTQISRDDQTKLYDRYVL
Nature of the assay: Trypanosoma cruzi proteasome chymotrypsin-like activity (TcProtChymo) assay. Also: in the data most compounds retested in dose-response had high values. Type of assay: functional. The settings on record: 9.37 µM.

Assay [8] is filed under the species Homo sapiens. As to the kind of experiment: To identify inhibition of the IFN signalling (Jak-Stat) pathway via expression of an eGFP reporter gene under the control of an IFN-stimulated response element (ISRE) containing MxA promoter. The settings on record: 30 µM. The assay is classed as functional. A general note: A reporter such as luciferase makes a cellular process visible.

The target in assay [9] is T4, Tyrosyl-tRNA synthetase, putative (Trypanosoma cruzi (strain CL Brener)) (UniProt Q4DSP6).
T4 sequence (whole entry): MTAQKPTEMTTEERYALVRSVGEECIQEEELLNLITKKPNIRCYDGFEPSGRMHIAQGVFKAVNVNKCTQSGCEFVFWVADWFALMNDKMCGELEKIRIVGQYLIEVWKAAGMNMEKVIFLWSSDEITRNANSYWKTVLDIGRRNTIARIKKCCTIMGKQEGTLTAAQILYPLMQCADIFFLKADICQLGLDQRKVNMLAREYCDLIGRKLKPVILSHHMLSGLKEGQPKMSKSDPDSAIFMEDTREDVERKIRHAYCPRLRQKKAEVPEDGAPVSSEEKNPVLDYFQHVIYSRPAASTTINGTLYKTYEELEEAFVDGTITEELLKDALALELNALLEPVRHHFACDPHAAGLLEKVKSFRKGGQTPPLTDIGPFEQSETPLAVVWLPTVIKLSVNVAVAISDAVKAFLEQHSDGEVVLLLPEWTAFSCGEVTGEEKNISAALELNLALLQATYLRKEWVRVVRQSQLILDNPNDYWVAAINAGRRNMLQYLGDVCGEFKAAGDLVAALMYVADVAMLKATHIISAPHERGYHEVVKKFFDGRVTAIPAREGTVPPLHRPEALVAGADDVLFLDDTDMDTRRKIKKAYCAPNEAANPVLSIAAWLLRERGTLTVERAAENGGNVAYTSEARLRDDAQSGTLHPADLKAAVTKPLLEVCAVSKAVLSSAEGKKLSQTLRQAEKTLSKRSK
As to the kind of experiment: Trypanosoma cruzi tyrosyl tRNA synthetase (TcYRS) _High Tyrosine SOP. Also: in the data most compounds retested in dose-response had high values. Type of assay: functional. To be noted: 30 µM.

Assay [10] deals with T4, Tyrosyl-tRNA synthetase, putative (Trypanosoma cruzi (strain CL Brener)). Nature of the assay: Trypanosoma cruzi tyrosyl tRNA synthetase (TcYRS) SOP. Type of assay: functional. The settings on record: 30 µM.
For assay [11], the target named is Chromo domain-containing protein 1 (Saccharomyces cerevisiae (strain ATCC 204508 / S288c) (Baker's yeast)) (UniProt P32657). As to the kind of experiment: ScCHD-1 Enzyme Inhibition Assay. Also: in the data most compounds retested in dose-response had high values. The assay is classed as functional. The settings on record: 30 µM.
Chromo domain-containing protein 1 (Saccharomyces cerevisiae (strain ATCC 204508 / S288c) (Baker's yeast)), sequence (P32657 whole entry, the tested form may be a part): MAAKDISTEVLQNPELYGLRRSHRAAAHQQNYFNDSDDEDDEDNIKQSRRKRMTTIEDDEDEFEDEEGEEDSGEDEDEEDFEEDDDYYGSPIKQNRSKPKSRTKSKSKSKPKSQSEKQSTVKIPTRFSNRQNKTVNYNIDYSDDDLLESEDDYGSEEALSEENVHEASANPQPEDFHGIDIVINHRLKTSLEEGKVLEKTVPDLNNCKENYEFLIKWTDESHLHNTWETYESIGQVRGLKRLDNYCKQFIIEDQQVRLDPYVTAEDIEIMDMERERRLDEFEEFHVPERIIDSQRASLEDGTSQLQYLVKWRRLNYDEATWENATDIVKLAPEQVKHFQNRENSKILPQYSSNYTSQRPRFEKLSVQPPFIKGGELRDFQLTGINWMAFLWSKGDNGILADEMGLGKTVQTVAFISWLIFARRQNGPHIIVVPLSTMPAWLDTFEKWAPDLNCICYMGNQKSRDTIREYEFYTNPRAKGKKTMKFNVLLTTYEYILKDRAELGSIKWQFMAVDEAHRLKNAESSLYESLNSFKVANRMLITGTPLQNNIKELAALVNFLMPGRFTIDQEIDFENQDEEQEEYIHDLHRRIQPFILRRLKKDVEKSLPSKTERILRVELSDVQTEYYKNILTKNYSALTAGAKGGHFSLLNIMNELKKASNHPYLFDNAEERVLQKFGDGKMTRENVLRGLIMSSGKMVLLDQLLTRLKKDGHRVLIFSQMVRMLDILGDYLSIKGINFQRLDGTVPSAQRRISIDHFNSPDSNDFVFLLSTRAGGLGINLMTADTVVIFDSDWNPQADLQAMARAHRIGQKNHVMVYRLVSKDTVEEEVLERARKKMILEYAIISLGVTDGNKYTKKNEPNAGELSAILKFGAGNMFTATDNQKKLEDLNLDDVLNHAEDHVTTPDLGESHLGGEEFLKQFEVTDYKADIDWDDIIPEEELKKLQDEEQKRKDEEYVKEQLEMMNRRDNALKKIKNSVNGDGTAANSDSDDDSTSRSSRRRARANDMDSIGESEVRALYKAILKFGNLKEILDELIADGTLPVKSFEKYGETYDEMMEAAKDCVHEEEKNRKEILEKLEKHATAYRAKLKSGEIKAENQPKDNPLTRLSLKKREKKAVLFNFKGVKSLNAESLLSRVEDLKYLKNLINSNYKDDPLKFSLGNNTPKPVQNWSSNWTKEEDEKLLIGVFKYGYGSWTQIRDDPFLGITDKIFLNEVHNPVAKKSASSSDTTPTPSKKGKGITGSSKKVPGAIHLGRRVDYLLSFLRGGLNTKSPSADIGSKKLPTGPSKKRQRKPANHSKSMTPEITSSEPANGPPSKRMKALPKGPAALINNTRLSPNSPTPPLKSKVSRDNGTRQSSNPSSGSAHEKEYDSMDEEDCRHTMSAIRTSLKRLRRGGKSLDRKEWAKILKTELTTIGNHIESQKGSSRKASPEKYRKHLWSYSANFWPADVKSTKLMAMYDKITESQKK

For some of these results: Entries with a potency or affinity are not part of this list.

Protein translocase subunit SecA (Escherichia coli (strain K12)), sequence (P10408 whole entry): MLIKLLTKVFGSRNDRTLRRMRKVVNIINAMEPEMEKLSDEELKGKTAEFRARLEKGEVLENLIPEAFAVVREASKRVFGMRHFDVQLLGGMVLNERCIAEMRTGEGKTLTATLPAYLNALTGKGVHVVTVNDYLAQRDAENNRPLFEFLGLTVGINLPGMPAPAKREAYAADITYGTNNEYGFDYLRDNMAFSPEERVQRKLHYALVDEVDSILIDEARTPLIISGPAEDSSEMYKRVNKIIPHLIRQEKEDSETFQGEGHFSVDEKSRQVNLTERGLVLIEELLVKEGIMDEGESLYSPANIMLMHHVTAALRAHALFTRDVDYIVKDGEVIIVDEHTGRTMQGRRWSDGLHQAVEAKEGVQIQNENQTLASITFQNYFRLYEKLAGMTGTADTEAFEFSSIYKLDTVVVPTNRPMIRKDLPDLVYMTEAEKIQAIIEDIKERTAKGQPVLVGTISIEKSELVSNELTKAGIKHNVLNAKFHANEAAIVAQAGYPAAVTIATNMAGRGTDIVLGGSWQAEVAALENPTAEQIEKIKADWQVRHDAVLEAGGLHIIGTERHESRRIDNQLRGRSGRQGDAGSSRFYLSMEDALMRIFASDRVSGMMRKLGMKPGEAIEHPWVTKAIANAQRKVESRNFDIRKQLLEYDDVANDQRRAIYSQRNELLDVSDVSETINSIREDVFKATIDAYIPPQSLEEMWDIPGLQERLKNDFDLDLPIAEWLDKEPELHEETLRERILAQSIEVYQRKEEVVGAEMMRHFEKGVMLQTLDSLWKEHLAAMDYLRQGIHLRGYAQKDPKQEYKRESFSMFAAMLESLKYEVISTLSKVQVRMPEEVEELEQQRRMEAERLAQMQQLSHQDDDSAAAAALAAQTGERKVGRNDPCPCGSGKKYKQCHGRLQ
Sialic acid-binding Ig-like lectin 9 (Homo sapiens), sequence (Q9Y336 whole entry): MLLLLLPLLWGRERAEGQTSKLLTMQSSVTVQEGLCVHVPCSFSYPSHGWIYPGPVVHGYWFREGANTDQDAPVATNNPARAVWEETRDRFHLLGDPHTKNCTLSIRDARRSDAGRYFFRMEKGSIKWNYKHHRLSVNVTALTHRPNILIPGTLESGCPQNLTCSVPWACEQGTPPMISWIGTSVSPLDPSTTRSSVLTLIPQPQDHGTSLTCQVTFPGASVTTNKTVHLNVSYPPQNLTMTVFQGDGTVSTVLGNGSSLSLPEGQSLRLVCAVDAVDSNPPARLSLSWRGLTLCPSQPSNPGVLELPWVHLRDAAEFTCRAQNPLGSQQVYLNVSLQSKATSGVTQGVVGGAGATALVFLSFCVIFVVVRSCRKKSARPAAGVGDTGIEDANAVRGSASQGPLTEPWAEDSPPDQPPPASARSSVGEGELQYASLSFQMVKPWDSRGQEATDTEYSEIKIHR

Regarding `Cc1nc2ccccc2nc1CN(C)CC1CCCN1c1cccnn1` (stereo unspecified), the Percent Effect in assay [1] was -5.25%; in assay [2], 5.2%; in assay [3] it was 0.00702%; in [4], -11.8%; in [5], 3.23%; in assay [6], 1.47%. For the same compound, the Percent Effect in [7] is 5.58%; in assay [8], 21.9%; in assay [9] it was 10.5%; in assay [10], 2.35%; in assay [11], -19.8%.

As for `O=C(NCCC(=O)N1CCCc2ccccc21)c1c(O)cc(F)cc1F`, the Percent Effect in assay [1] was -5.79%; in assay [2], 10.4%; in assay [3], -0.269%; in [4], 9.22%; in assay [5], 6.95%; in [6], -1.47%. Besides, the Percent Effect is 11.1% in assay [7]; 22.7% in assay [8]; -0.952% in [9]; -49.4% in assay [10]; -16.6% in [11].

On to `CCn1c(C)cc(C(=O)N2CCCC(c3nc(C)no3)C2)c1C` (stereo unspecified), for which the Percent Effect in assay [1] is -3.15%; in assay [2] it was 15.6%; in assay [3], 3.61%; in assay [4], -3.42%; in [5], 2.06%; in assay [6], 1.47%. Also, the Percent Effect in [7] is 17.5%; in assay [8], 14.4%; in assay [9], 8.57%; in assay [10], 9.41%; in [11], -22.5%.

Regarding `CCc1ncc(C(=O)NCCNC(=O)Cc2ccc(F)cc2)s1`, the Percent Effect in assay [1] was -1.95%; in [2], 8%; in assay [3], -16.6%; in assay [4] it was 11.1%; in assay [5], 5.55%; in assay [6], 16.7%. Moreover, the Percent Effect in assay [7] was 11.3%; in assay [8], -8.05%; in [9], 7.1%; in assay [10] it was 16.1%; in [11], -3.11%.

Consider `CCCNC(=O)Cn1nc(C(C)C)c2cnn(C(C)(C)C)c2c1=O`, for which the Percent Effect in [1] was -3.37%; in [2] it was 5.48%; in assay [3] it was -13.9%; in assay [4], 4.27%; in assay [5], -0.392%; in [6], 2.27%. For the same compound, the Percent Effect in assay [7] is 16.1%; in [8], 5.42%; in assay [9], 8.6%; in assay [10], 15%; in assay [11] it was -5.95%.

Regarding `COCCNC(=O)NCCc1ccn(-c2ccccc2)n1`, the Percent Effect in assay [1] is -3.6%; in [2], -3.8%; in assay [3] it was 7.66%; in assay [4], 4.04%; in assay [5], 5.64%; in [6], -0.215%. Also, the Percent Effect in assay [7] was 13.7%; in assay [8], 5.09%; in assay [9], -4.17%; in assay [10], 10.1%; in assay [11], -16.7%.

In the case of `CC(C)OCCCN1CCCC(c2nc3ccccc3n2C(C)C)C1` (stereo unspecified), the Percent Effect in [1] was -2.17%; in assay [2] it was 13.5%; in [3], -7.28%; in [4], -1.96%; in assay [5], 3.32%; in assay [6], 32.9%. Moreover, the Percent Effect is 15% in assay [7]; 22.4% in assay [8]; 9.9% in assay [9]; 13.4% in [10]; 6.88% in assay [11].

As for `CN(C)c1ccc(CCCNC(=O)Nc2ccc(C#N)cc2)cc1`, the Percent Effect was 1.86% in assay [1]; 8.11% in assay [2]; 2.26% in assay [3]; 11.1% in assay [4]; 3.86% in assay [5]; 11.4% in assay [6]. In addition, the Percent Effect in [7] is 15.7%; in assay [8], 72%; in assay [9] it was 5.82%; in [10], 14.6%; in assay [11] it was -5.31%.

In the case of `CC1=NN(c2ccc(C(=O)N3CCCC(n4ccnc4)C3)cc2)CC1` (stereo unspecified), the Percent Effect is -5.1% in [1]; 10.1% in assay [2]; -5.15% in [3]; 0.444% in assay [4]; 9.35% in assay [5]; -1.9% in [6]. The Percent Effect in assay [7] is -1.06%; in assay [8], 15.8%; in assay [9], 10.3%; in [10], 16.5%; in assay [11] it was -6.17%.

On to `Cn1nc(CNC(=O)C2CCCC2)cc1C1CC1`, for which the Percent Effect in assay [1] is -6.17%; in [2], 10.4%; in assay [3], -2.49%; in assay [4] it was -7.84%; in [5], 5.23%; in assay [6], -0.645%. Further, the Percent Effect in [7] is 2.79%; in assay [8] it was 6.93%; in assay [9], 0%; in [10], 16.7%; in assay [11] it was -8.08%.

As to `COc1cc(C(=O)NC(CC(=O)O)c2cccs2)cc(Cl)c1OC` (stereo unspecified), the Percent Effect in assay [1] is -3%; in [2], 8.86%; in assay [3], 6.71%; in assay [4], -5.2%; in assay [5] it was -3.79%; in [6], 1.07%. In addition, the Percent Effect in assay [7] was 20.9%; in assay [8], -0.746%; in assay [9] it was 2.08%; in [10], 5.06%; in [11] it was -25.4%.
